High-throughput results: PubChem, National Center for Advancing Translational Sciences (NCATS)
CtBP-E1A inh – qHTS Assay for Inhibitors of the CtBP/E1A Interaction | AID 651724, 2012 | AlphaScreen GST-E1A/His-CtBP binding, 1536-well; hits give low values | actives 0.49% (n = 340,000) | CtBP / adenovirus E1A interaction (AlphaScreen) | activity change, % (no concentration beside the values); in the data active = activity change below about -65%; inconclusive = mostly about -30% to -63%; also: % is scaled to controls: 0 for no effect and ±100 for the full control effect
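AlphaScreen with 125 nM GST-E1A and 125 nM His-CtBP (5X stocks) in Tris pH 8.0, 300 mM NaCl, BSA, Tween 20, TCEP. Compounds preincubated 2 h at 37 deg C, then glutathione donor/nickel acceptor beads added for 1 h at 37 deg C in dark.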
G9a block – qHTS Assay for Inhibitors of Histone Lysine Methyltransferase G9a; G9a H3K9 monomethylation, AlphaScreen, 2 h; Histone-lysine N-methyltransferase EHMT2 (Homo sapiens), Q96KQ7; Potency, µM (series often up to 102 µM), without a hit: top-dose activity, negative = inhibition, usual class: inhibitors; actives 8.8% (n = 350,000); also: potency is read from the fitted curve at half-maximal effect; % is scaled to controls: 0 for no effect and ±100 for the full control effect; nearly all actives have a fitted effect of over 75% in size
Target sequence (Q96KQ7 913-1193 limits assumed): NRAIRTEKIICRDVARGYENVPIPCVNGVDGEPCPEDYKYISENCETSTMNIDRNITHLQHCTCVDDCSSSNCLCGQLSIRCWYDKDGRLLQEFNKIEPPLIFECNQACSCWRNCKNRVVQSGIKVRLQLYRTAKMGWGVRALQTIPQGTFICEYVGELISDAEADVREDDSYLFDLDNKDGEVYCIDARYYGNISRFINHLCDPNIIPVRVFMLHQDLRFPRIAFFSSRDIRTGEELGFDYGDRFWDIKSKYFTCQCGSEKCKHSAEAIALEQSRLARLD
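G9a (20 nM) preincubated 15 min RT with compounds, then 500 nM biotinylated H3K9 peptide and 20 uM SAM added; 2 h RT reaction. Monomethyl-H3K9 product detected by AlphaScreen with anti-H3K9me1 antibody, streptavidin donor and anti-rabbit IgG acceptor beads.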
HP1b binding inh – HTS for Inhibitors of HP1-beta Chromodomain Interactions with Methylated Histone Tails. Potency, µM (top dose mostly 114 µM), without a hit: top-dose activity change, negative = inhibition, usual class: inhibitors. AlphaScreen HP1-beta / biotin-H3K9me3 peptide binding. actives 0.56% (n = 390,000). Chromobox protein homolog 1 (Homo sapiens), P83916. AID 540317, 2011; also: potency is read from the fitted curve at half-maximal effect; nearly all actives have a fitted effect of over 70% in size
Target sequence (P83916 whole entry, looked up): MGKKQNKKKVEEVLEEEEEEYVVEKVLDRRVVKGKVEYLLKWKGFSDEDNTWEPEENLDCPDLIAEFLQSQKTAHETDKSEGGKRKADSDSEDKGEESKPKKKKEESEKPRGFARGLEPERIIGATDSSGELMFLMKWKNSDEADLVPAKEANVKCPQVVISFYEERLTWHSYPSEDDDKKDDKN
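AlphaScreen: HP1-beta (50 nM) preformed 30 min with biotin-H3(1-18)K9me3 peptide (50 nM) in PBS pH 7.4, 0.01% Tween-20. Compound added for 30 min at RT, then streptavidin donor/nickel chelate acceptor beads (10 ug/mL) for 30 min.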
Six1-Eya2 inh – qHTS Assay for Inhibitors of the Six1/Eya2 Interaction. AlphaScreen GST-Six1/His-Eya2 binding, biochemical; hits give low values. activity change, % (test concentration not listed). actives 0.56% (n = 360,000). AID 651725, 2012; in the data active = activity change below about -65%; inconclusive = mostly about -30% to -63%; also: % is scaled to controls: 0 for no effect and ±100 for the full control effect
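AlphaScreen luminescence read after one hour at 37 °C in darkness. Pin-transferred compounds met GST-Six1 and His-Eya2 protein (5X stock 250 nM/500 nM) plus glutathione donor and Ni-chelate acceptor beads (5X, 50 ug/mL).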
BAZ2B block – qHTS Assay for Inhibitors of BAZ2B; Bromodomain adjacent to zinc finger domain protein 2B (Homo sapiens), Q9UIF8; Potency, µM (doses to about 114 µM), without a hit: top-dose activity change, negative = inhibition, usual class: inhibitors; AID 504333, 2011; actives 4.4% (n = 360,000); AlphaScreen BAZ2B-H3K14Ac peptide displacement; also: potency is read from the fitted curve at half-maximal effect; % is scaled to controls: 0 for no effect and ±100 for the full control effect; nearly all actives have a fitted effect of over 60% in size
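Complex of BAZ2B and biotin-H3K14Ac (50 nM apiece) forms over 30 min at RT, then faces library compounds up to 110 uM for another 30 min; AlphaScreen beads added, 20 min dark incubation, luminescence read.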
JMJD2A Tudor – qHTS Assay for Inhibitors of JMJD2A-Tudor Domain | Lysine-specific demethylase 4A (Homo sapiens), O75164 | AlphaScreen JMJD2A-Tudor / H3K4me3 peptide binding | Potency, µM (series often up to 114 µM), inactives show top-dose activity change, negative = inhibition, actives largely listed as inhibitors | actives 4.4% (n = 390,000) | AID 504339, 2011; also: potency is read from the fitted curve at half-maximal effect; % is scaled to controls: 0 for no effect and ±100 for the full control effect; nearly all actives have a fitted effect of over 50% in size
Numbers without * were called inactive; u = inconclusive; x = no result shown; [ ] = dose if it differs, or a comment. The list is not random: actives were taken first. Their share in the collection is about 10%. Unless noted, calls follow the shape of the dose curve; as a rule, active = well fitted inhibition curve with a large enough effect; inconclusive = small, poorly fitted or top-dose-only effect; inactive = no such curve, though single readings can be large or run the other way.

SMILES	CtBP-E1A inh	G9a block	HP1b binding inh	Six1-Eya2 inh	BAZ2B block	JMJD2A Tudor
Cc1cc(C)c2nc(C)cc(N/N=C/c3ccc(O)cc3)c2c1	-86*	u	6%	u	40µM*	50µM*
COc1ccc(CC(=O)NCc2nc3cccnc3n2Cc2ccc(C)cc2)cc1	x	6%[59 µM]	12%[57 µM]	x	3%	-12%
O=C(NCc1ccccn1)C1CC(=O)N(C2CCCC2)C1 (configuration not stated)	-8	x	22%	-15	x	79µM*
CCN(CC)c1ccc(CN(C(=O)Cc2coc3ccc(C)cc23)C2CCS(=O)(=O)C2)cc1 (configuration not stated)	x	10µM*	-16%	x	10µM*	u
COc1cc([N+](=O)[O-])cc(/C=N/NC(=O)CSc2nnc(-c3ccccc3)n2C)c1O	-13	x	25%	-14	-3%	u
Cc1ccc(C)c2c(N)c3c(nc12)CCCCC3 (tested in a mixture with another compound)	-24	45µM*	31%	-12	-4%	-4%
Cc1ccc(OCC(=O)N/N=C/c2cccc3cccnc23)cc1	-90*	x	16%	-77*	32µM*	56µM*
COc1ccccc1C(=O)NC(=O)CSc1cccc[n+]1[O-]	1	8%	8%	-4	7%	-4%
O=C(Nc1ccccc1)Nc1ccc(F)c([N+](=O)[O-])c1	-3	-8%[59 µM]	6%	-2	-6%	-26%
COc1nnc(-c2ccc(N3CCCCC3)c(NC(=O)c3ccccc3Cl)c2)c2ccccc12	x	-30%[59 µM]	21%	x	-18%	-14%
CCC(=O)N1CCc2cc(S(=O)(=O)NC(Cc3ccccc3)C(=O)Nc3ccccc3C)ccc21 (configuration not stated)	x	4%[59 µM]	29%	x	x	-12%
O=c1c2c3c(sc2nc2n1CCCS2)CCCC3	-15	-6%[12.7 µM]	36%	-15	5%	-11%
O=C(Nc1ccc(-c2nnn(CC(=O)N3CCN(C(=O)c4ccco4)CC3)n2)cc1)c1ccc(F)cc1	-9	56µM*	54%	-2	79µM*	-5%[11.4 µM]
O=C(NC(=S)Nc1ccccc1N1CCCC1)c1ccc([N+](=O)[O-])cc1	32	11µM*	22µM*	u	11µM*	25µM*
O=C(COc1cccc2cccnc12)N/N=C/c1cccn1-c1ccc(F)cc1	-18	35µM*	u	-26	28µM*	20µM*
COc1cccc(N2C(=O)C(CC(=O)Nc3ccc(F)cc3)N(CCC3=CCCCC3)C2=O)c1 (configuration not stated)	x	-7%[59 µM]	31%	x	-19%	-20%
Cc1ccc(CNc2ccc3nnc(-c4ccccc4)n3n2)cc1	-2	-6%	30%	-3	-5%	-30%
COc1ccc(NC(=O)C2CCN(C3=NS(=O)(=O)C(c4ccc(C)c(C)c4)=C3C)CC2)cc1OC	x	8%[59 µM]	45%	x	-3%	-16%
CC(C)OC(=O)CC1C(=O)NCCN1C(=S)NC(=O)c1ccccc1 (configuration not stated)	x	32µM*	45%	-3	u	-14%
COc1ccc([N+](=O)[O-])cc1NC(=S)Nc1ccccc1	3	u	9%	0	-9%	-22%
O=C(Nc1ccc(N2CCOCC2)cc1)c1cc2ccccc2o1	0	-22%[12.7 µM]	15%	-3	-37%	-20%
COc1ccc(S(=O)(=O)NCC(c2ccco2)S(=O)(=O)c2cccs2)cc1C (configuration not stated)	x	-22%[59 µM]	34%	x	-14%	-5%
Cc1ccc(C(=O)NCCc2sc(C)nc2C)cc1	-7	5%[59 µM]	8%	5	-31%	-14%
Cn1c(Oc2ccc(F)cc2)nc2c1c(=O)n(Cc1ccccc1Cl)c(=O)n2C	x	u	2%	x	u	-20%
COc1ccc2[nH]c3c(c2c1)CCN1C(=O)N([C@@H](C)C(=O)NC2CCN(Cc4ccccc4)CC2)C(=O)[C@]31C	-15	x	4%	-20	50µM*	u
SMILES	CtBP-E1A inh	G9a block	HP1b binding inh	Six1-Eya2 inh	BAZ2B block	JMJD2A Tudor
Cc1ccc(NC(=O)COC(=O)Cn2cnc3ccccc32)cc1S(=O)(=O)N(C)C	-2	50µM*	23%	-1	-32%	-14%
O=C(O)c1cc2c(ncc3c(=O)n(-c4ccccc4)[nH]c32)s1	-68*	x	x	-75*	x	x
NC(=O)c1ccc(NC(=O)CCCc2nc(-c3ccccc3Cl)no2)cc1	-13	50µM*	19%	-10	-11%	-4%
O=C(COC(=O)c1ccc(S(=O)(=O)NCc2ccco2)cc1)Nc1ccc(Cl)cn1	6	50µM*	-31%	-5	56µM*	u
CS(=O)(=O)Nc1nnc(SCC(=O)N(c2ccccc2)c2ccccc2)s1	-4	50µM*	25%	4	-31%	-13%
CCOC(=O)c1c(NC(=O)c2ccncc2)sc(C)c1C	x	16µM*	19%	22	-8%	-21%
COc1ccc(NC(=S)Nc2ccc3nsnc3c2)cc1	26	2µM*	u	-5	-36%	u
COc1ccc(NC(=O)CCc2c(C)nn(-c3ccc(N4CCCCC4)nn3)c2C)cc1Cl	x	1%[59 µM]	-12%	x	-29%	u
O=C(NCCc1c[nH]c2ccccc12)C1CCC(Cn2c(=S)[nH]c3ccccc3c2=O)CC1 (configuration not stated)	-8	3%	36%	-10	-3%	-16%
Cc1cccc(Nc2nc(-c3ccc4c(c3)OCCO4)cs2)c1	-2	7.9µM*	-35%	-7	50µM*	u
Cn1c(=O)c2c(-c3ccc(Br)cc3)n(Cc3ccc(F)cc3)cc2n(C)c1=O	x	u	-13%	x	-29%	u
CC1(c2ccccc2)NC(=O)N(CC(=O)Nc2nc(-c3ccccn3)cs2)C1=O (configuration not stated)	u	-43%[2.33 µM]	-10%	-91*	50µM*	45µM*
CCOC(=O)C1(CCOc2ccccc2)CCN(Cc2ccncc2)CC1	-1	x	18%[57 µM]	-3	u	-20%
COc1ccc2[nH]c3c(c2c1)CCN1C(=O)N([C@@H](C)C(=O)NCc2ccco2)C(=O)[C@]31C	-7	1%	12%	-7	50µM*	-26%
CCOc1ccc(CNC(=O)C2CCN(c3nnc(-n4c(C)ccc4C)s3)CC2)cc1	x	-18%[59 µM]	9%	x	-16%	-24%
COc1cc(NC(=O)c2sc3nc4n(c(=O)c3c2C)CCCCC4)cc(OC)c1OC	x	9%[59 µM]	30%	x	-1%	7%
Cc1ccc(OCC(=O)Nc2ccc(N3CCN(C(=O)c4ccco4)CC3)cc2)cc1C	-1	8%[0.501 µM]	6%	-16	-11%	-26%
CN(C)C(CNC(=O)c1ccc(C2SCCS2)cc1)c1ccccc1 (configuration not stated)	-23	50µM*	-12%	-2	-23%	u
CC(C)Cc1nnc(NC(=O)CN2C(=O)c3ccccc3C2=O)s1	0	25µM*	-17%	-3	-31%	-9%
